Reference: PubChem BioAssay AID1159580 (chemical genetic matrix, 2015)
The whole screen tested about 5,500 compounds, of which about 2,000 (36%) were called active. Inconclusive results (about 18%) are left out. Cut-off read from the data, not from the text of the source: active = normalized growth mostly below about 0.91 (no sharp cut-off); inconclusive = no clear call, values can overlap the other calls; inactive = mostly above about 0.92. This is one part of the list.

Test: chemical genetic growth profiling, strain panel (AID 1159580);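 note: tested at 20 µM; growth read once vehicle control cultures reached saturation at 30 °C; 1 = growth at the plate median or of vehicle wells; lower values mean less growth of the strain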
Settings: growth OD

Measured: normalized growth

O=C(/C=C/c1ccc(O)c(O)c1)O[C@@H]1C[C@](O)(C(=O)O)C[C@@H](O)[C@H]1O
inactive: S. cerevisiae deletion strains, locus YKL009W, strain mrt4, stronger effect = lower value 1.04 | S. cerevisiae deletion strains, locus YKL068W, stronger effect = lower value 1.01 | S. cerevisiae deletion strains, locus YKL085W, strain MDH1 (second series), stronger effect = lower value 1 | S. cerevisiae deletion strains, locus YKL085W, strain MDH1, stronger effect = lower value 1 | S. cerevisiae deletion strains, locus YKL160W, strain elf1, stronger effect = lower value 1.03 | S. cerevisiae deletion strains, locus YKR001C, strain vps1, stronger effect = lower value 1.03 | S. cerevisiae deletion strains, locus YKR026C, strain gcn3, stronger effect = lower value 0.973 | S. cerevisiae deletion strains, locus YKR091W, strain srl3, stronger effect = lower value 0.992 | S. cerevisiae deletion strains, locus YLL001W, strain dnm1, stronger effect = lower value 0.99 | S. cerevisiae deletion strains, locus YLL026W, stronger effect = lower value 0.985 | S. cerevisiae deletion strains, locus YLL041C, strain sdh2, stronger effect = lower value 0.974 | S. cerevisiae deletion strains, locus YLR027C, strain aat2, stronger effect = lower value 0.999 | S. cerevisiae deletion strains, locus YLR039C, strain RIC1, stronger effect = lower value 1.05 | S. cerevisiae deletion strains, locus YLR058C, strain SHM2, stronger effect = lower value 1.01 | S. cerevisiae deletion strains, locus YLR102C, strain apc9, stronger effect = lower value 1.01 | S. cerevisiae deletion strains, locus YLR113W, strain HOG1, stronger effect = lower value 1 | S. cerevisiae deletion strains, locus YLR221C, strain rsa3, stronger effect = lower value 0.972 | S. cerevisiae deletion strains, locus YLR258W, strain gsy2, stronger effect = lower value 0.985 | S. cerevisiae deletion strains, locus YLR262C, strain YPT6 (second series), stronger effect = lower value 0.996 | S. cerevisiae deletion strains, locus YLR262C, strain YPT6, stronger effect = lower value 1.11 | S. cerevisiae deletion strains, locus YLR268W, strain sec22, stronger effect = lower value 1.05 | S. cerevisiae deletion strains, locus YLR320W, strain mms22, stronger effect = lower value 0.969 | S. cerevisiae deletion strains, locus YLR330W, strain CHS5, stronger effect = lower value 1.01 | S. cerevisiae deletion strains, locus YLR342W, strain FKS1 (second series), stronger effect = lower value 0.998 | S. cerevisiae deletion strains, locus YLR342W, strain FKS1, stronger effect = lower value 0.988 | S. cerevisiae deletion strains, locus YLR357W, strain rsc2, stronger effect = lower value 1 | S. cerevisiae deletion strains, locus YLR370C, strain arc18, stronger effect = lower value 0.986 | S. cerevisiae deletion strains, locus YLR371W, strain rom2, stronger effect = lower value 1.01 | S. cerevisiae deletion strains, locus YLR384C, strain iki3, stronger effect = lower value 0.96 | S. cerevisiae deletion strains, locus YLR418C, strain cdc73, stronger effect = lower value 0.992 | S. cerevisiae deletion strains, locus YML016C, strain PPZ1, stronger effect = lower value 1 | S. cerevisiae deletion strains, locus YML032C, strain rad52, stronger effect = lower value 0.999 | S. cerevisiae deletion strains, locus YML120C, strain ndi1, stronger effect = lower value 0.993 | S. cerevisiae deletion strains, locus YML124C, strain tub3, stronger effect = lower value 1.01 | S. cerevisiae deletion strains, locus YMR058W, strain fet3, stronger effect = lower value 0.978 | S. cerevisiae deletion strains, locus YMR078C, strain ctf18, stronger effect = lower value 1.02 | S. cerevisiae deletion strains, locus YMR125W, strain sto1, stronger effect = lower value 0.99 | S. cerevisiae deletion strains, locus YMR129W, stronger effect = lower value 0.991 | S. cerevisiae deletion strains, locus YMR205C, strain PFK2, stronger effect = lower value 1.03 | S. cerevisiae deletion strains, locus YMR223W, strain ubp8, stronger effect = lower value 1 | S. cerevisiae deletion strains, locus YMR231W, strain pep5, stronger effect = lower value 0.971 | S. cerevisiae deletion strains, locus YMR263W, strain SAP30, stronger effect = lower value 1.01 | S. cerevisiae deletion strains, locus YMR307W, strain GAS1, stronger effect = lower value 0.959 | S. cerevisiae deletion strains, locus YNL067W, strain RPL9B, stronger effect = lower value 1.04 | S. cerevisiae deletion strains, locus YNL071W, strain lat1, stronger effect = lower value 0.987 | S. cerevisiae deletion strains, locus YNL128W, strain TEP1, stronger effect = lower value 1.04 | S. cerevisiae deletion strains, locus YNL153C, strain GIM3, stronger effect = lower value 1.02 | S. cerevisiae deletion strains, locus YNL183C, strain NPR1, stronger effect = lower value 0.957 | S. cerevisiae deletion strains, locus YNL209W, strain ssb2, stronger effect = lower value 0.991 | S. cerevisiae deletion strains, locus YNL233W, strain BNI4, stronger effect = lower value 1.02 | S. cerevisiae deletion strains, locus YNL248C, strain rpa49, stronger effect = lower value 0.982 | S. cerevisiae deletion strains, locus YNL250W, strain rad50, stronger effect = lower value 1.03 | S. cerevisiae deletion strains, locus YNL271C, strain bni1, stronger effect = lower value 1.01 | S. cerevisiae deletion strains, locus YNL298W, strain CLA4, stronger effect = lower value 1.02 | S. cerevisiae deletion strains, locus YNL307C, strain MCK1, stronger effect = lower value 1.02 | S. cerevisiae deletion strains, locus YNL322C, strain KRE1 (second series), stronger effect = lower value 0.976 | S. cerevisiae deletion strains, locus YNL322C, strain KRE1, stronger effect = lower value 1 | S. cerevisiae deletion strains, locus YNR049C, strain mso1, stronger effect = lower value 0.973 | S. cerevisiae deletion strains, locus YNR052C, strain pop2, stronger effect = lower value 1.01 | S. cerevisiae deletion strains, locus YOL006C, strain TOP1, stronger effect = lower value 1.15 | S. cerevisiae deletion strains, locus YOL012C, strain htz1 0.974 | S. cerevisiae deletion strains, locus YOL147C, strain pex11, stronger effect = lower value 1.02 | S. cerevisiae deletion strains, locus YOR001W, strain rrp6, stronger effect = lower value 0.925 | S. cerevisiae deletion strains, locus YOR061W, strain CKA2, stronger effect = lower value 1.01 | S. cerevisiae deletion strains, locus YOR069W, strain VPS5, stronger effect = lower value 1.01 | S. cerevisiae deletion strains, locus YOR070C, strain gyp1, stronger effect = lower value 0.985 | S. cerevisiae deletion strains, locus YOR080W, strain dia2, stronger effect = lower value 0.983 | S. cerevisiae deletion strains, locus YOR083W, strain WHI5, stronger effect = lower value 1.04 | S. cerevisiae deletion strains, locus YOR106W, strain vam3, stronger effect = lower value 1 | S. cerevisiae deletion strains, locus YOR136W, strain idh2, stronger effect = lower value 1.03 | S. cerevisiae deletion strains, locus YOR144C, strain elg1, stronger effect = lower value 1.01 | S. cerevisiae deletion strains, locus YOR184W, strain ser1, stronger effect = lower value 1 | S. cerevisiae deletion strains, locus YOR231W, strain MKK1, stronger effect = lower value 1.02 | S. cerevisiae deletion strains, locus YOR265W, strain rbl2, stronger effect = lower value 0.999 | S. cerevisiae deletion strains, locus YOR270C, strain vph1, stronger effect = lower value 0.924 | S. cerevisiae deletion strains, locus YOR290C, strain snf2, stronger effect = lower value 1.01 | S. cerevisiae deletion strains, locus YOR316C, strain cot1, stronger effect = lower value 1.02 | S. cerevisiae deletion strains, locus YPL051W, strain arl3, stronger effect = lower value 0.999 | S. cerevisiae deletion strains, locus YPL055C, strain LGE1, stronger effect = lower value 1.03 | S. cerevisiae deletion strains, locus YPL078C, strain atp4, stronger effect = lower value 1.02 | S. cerevisiae deletion strains, locus YPL106C, strain sse1, stronger effect = lower value 0.995 | S. cerevisiae deletion strains, locus YPL240C, strain hsp82, stronger effect = lower value 0.969 | S. cerevisiae deletion strains, locus YPL256C, strain CLN2, stronger effect = lower value 1.01 | S. cerevisiae deletion strains, locus YPR119W, strain clb2, stronger effect = lower value 1.01 | S. cerevisiae deletion strains, locus YPR141C, strain kar3, stronger effect = lower value 1.01 | S. cerevisiae deletion strains, locus YPR163C, strain tif3, stronger effect = lower value 1.03 | S. cerevisiae deletion strains, locus YPR167C, strain met16, stronger effect = lower value 1.01 | S. cerevisiae deletion strains, strain wtn01, stronger effect = lower value 1.05 | S. cerevisiae strains, strain wild type, stronger effect = lower value 1.01
